# Measurements reported in the supplement of paper PMC10646978.
# ± gives the standard deviation.
# What was measured:
# Conditions in all cases: modulator concentration 10 µM
# [1] = system: RAW-Dual (murine macrophage reporter line); test: NF-kB reporter (SEAP) activity fold change vs agonist alone; higher = enhanced NF-kB activity
# How it was run: (§1)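 RAW-Dual murine macrophage reporter cells were seeded at 50 000 per well in 384-well plates and pre-incubated 1 hour at 37 °C with compound pin-transferred to 10 μM final. After 1 hour, a PRR agonist was added and cells incubated overnight. Supernatant NF-κB (SEAP, QUANTI-Blue, 620 nm absorbance) and IRF (Lucia luciferase, QUANTI-Luc, luminescence) signals were divided by the mean agonist-only control on the same plate to give fold change. Two replicate plates were averaged, with errors by propagation.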
# [2] = system: RAW-Dual (murine macrophage reporter line); test: IRF reporter (Lucia luciferase) activity fold change vs agonist alone; higher = enhanced IRF activity
# How it was run: as §1
# [3] = system: RAW-Dual (murine macrophage reporter line); test: viability score (confluency relative to resting cells, overnight) (fraction); higher = more viable, active = viable (0.7 or more)
# How it was run: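 RAW-Dual macrophages in 384-well plates were incubated overnight with compound, final concentration 10 μM. Confluency images from IncuCyte were processed in IncuCyte software into two masks covering all imaged wells. The viability score is each well's confluency relative to resting cells, and a compound met the cutoff when both masks exceeded 70% of resting cells.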
# [4] = agonist: CpG ODN 1826 0.5 ug/mL
Structure (SMILES),"NF-kB reporter [1, 4]",NF-kB reporter ([1]; agonist: LPS 0.1 ug/mL),NF-kB reporter ([1]; agonist: MPLA […]),IRF reporter ([2]; agonist: 3'3'-cGAMP 10 ug/mL),IRF reporter ([2]; agonist: LPS 0.1 ug/mL),IRF reporter ([2]; agonist: MPLA […]),viability score [3]
CCC(C)(Oc1ccc(C2(c3ccc(OC(C)(CC)C(=O)O)cc3)CCCCC2)cc1)C(=O)O (centres undefined),1.14 ± 0.26,1.09 ± 0.39,0.919 ± 0.063,0.946 ± 0.037,1.29 ± 0.44,1.24 ± 0.093,0.986 (active)
COc1cccc(C=Nc2cccc([N+](=O)[O-])c2C)c1O,0.661 ± 0.054,0.906 ± 0.066,0.978 ± 0.035,0.903 ± 0.077,0.93 ± 0.088,0.948 ± 0.17,1 (active)
CCOc1ccc(CN2CCN(c3cc(C)nc4c5c(C)cc(C)nc5nn34)CC2)cc1,0.944 ± 0.08,1.04 ± 0.077,1.02 ± 0.022,1.05 ± 0.1,1 ± 0.14,0.96 ± 0.26,1 (active)
CCCOc1ccc(C2NC(=O)NC(C)=C2C(=O)OC(C)C(C)(C)C)cc1OC (centres undefined),0.557 ± 0.033,1.04 ± 0.063,0.746 ± 0.052,0.478 ± 0.016,0.722 ± 0.077,0.656 ± 0.061,0.96 (active)
COc1cc(OC)c(C(=O)CCCN2CCCC2)c(OC)c1.Cl,0.98 ± 0.096,1.01 ± 0.063,1 ± 0.057,0.937 ± 0.081,0.941 ± 0.035,0.899 ± 0.07,1 (active)
O=S(=O)(NN=Cc1c[nH]c2ccccc12)c1ccc(Cl)cc1,0.627 ± 0.053,0.619 ± 0.029,0.844 ± 0.078,0.0905 ± 0.0084,1.32 ± 0.11,1.31 ± 0.13,0.962 (active)
CN(C)CCNC(=S)NC(=O)C12CCC3CC(CC(C3)C1)C2,0.978 ± 0.1,1 ± 0.094,0.982 ± 0.062,0.994 ± 0.033,1.5 ± 0.17,1.07 ± 0.068,1.01 (active)
c1ccc(-c2ccc(C(c3ccccc3)n3ccnc3)cc2)cc1 (centres undefined),0.825 ± 0.097,0.893 ± 0.083,1.22 ± 0.12,0.966 ± 0.044,1.31 ± 0.076,1.41 ± 0.15,1 (active)
O=C(O)CC(c1ccccc1)N1C(=O)c2ccccc2C1=O (centres undefined),0.999 ± 0.17,1.04 ± 0.13,0.963 ± 0.11,0.976 ± 0.044,1.24 ± 0.22,1.3 ± 0.21,1 (active)
CN(C)CCCN(C(=O)Cc1ccc(F)cc1)c1nc2ccc(Cl)cc2s1.Cl,0.447 ± 0.029,0.503 ± 0.079,1.08 ± 0.1,0.799 ± 0.035,0.714 ± 0.066,2.19 ± 0.47,0.0615 (inactive)
O=C(CCCN1CCC(O)(c2ccc(Br)cc2)CC1)c1ccc(F)cc1 [Prestw-509],0.892 ± 0.15,1.12 ± 0.14,1.04 ± 0.13,0.925 ± 0.024,1.01 ± 0.16,1.16 ± 0.13,0.998 (active)
Cc1cc(OC2CCN(C(=O)c3csc(C)n3)CC2)nc(C)n1,1.01 ± 0.051,1.11 ± 0.095,0.923 ± 0.068,0.954 ± 0.088,1.23 ± 0.12,1.15 ± 0.23,1.01 (active)
CSc1nc2cccc(F)c2c(=O)n1C1CC1,1.06 ± 0.078,1.02 ± 0.093,1.18 ± 0.076,1.09 ± 0.051,1.31 ± 0.25,1.52 ± 0.38,0.67 (inactive)
COC(=O)c1ccc2c(c1)NC(=O)/C2=C(\Nc1ccc(N(C)C(=O)CN2CCN(C)CC2)cc1)c1ccccc1,1.34 ± 0.2,1.18 ± 0.27,1.02 ± 0.063,0.325 ± 0.024,0.851 ± 0.14,0.474 ± 0.041,0.998 (active)
Clc1nc(N2CCOCC2)nc(N(c2ccccc2)c2ccccc2)n1,0.889 ± 0.077,0.908 ± 0.086,1.08 ± 0.12,1.02 ± 0.049,1.41 ± 0.22,1.53 ± 0.42,1.03 (active)
CN1CCN(C2=C(Cl)C(=O)N(c3ccc(Cl)c(Cl)c3)C2=O)CC1,0.902 ± 0.11,1.01 ± 0.091,0.759 ± 0.045,0.524 ± 0.016,1.54 ± 0.28,1.24 ± 0.21,1.01 (active)
CN(C(=O)COc1coc(CN2CCN(c3ccccc3)CC2)cc1=O)c1ccccc1,0.931 ± 0.052,0.933 ± 0.06,0.977 ± 0.057,0.97 ± 0.034,1.18 ± 0.12,0.986 ± 0.088,1 (active)
CC(=O)NC(Cc1c[nH]c2ccccc12)C(=O)O (centres undefined),1.09 ± 0.27,1.09 ± 0.083,0.978 ± 0.063,0.969 ± 0.042,1.33 ± 0.14,1.3 ± 0.13,0.995 (active)
O=C(Nc1ccc(F)c(F)c1)c1ccnc(OCC2CCOCC2)c1,1.15 ± 0.07,0.969 ± 0.084,0.908 ± 0.046,0.856 ± 0.051,1.16 ± 0.14,1.26 ± 0.36,0.995 (active)
COc1cccc2c1C(=O)c1c(O)c3c(c(O)c1C2=O)C[C@@](O)(C(C)=O)C[C@@H]3O[C@H]1C[C@H](N)[C@H](O)[C@H](C)O1.Cl,0.115 ± 0.0076,0.0574 ± 0.0063,0.0998 ± 0.0052,0.0163 ± 0.004,0.0195 ± 0.0046,0.0153 ± 0.0037,0.0601 (inactive)
N#Cc1cc(-c2n[nH]c(-c3ccncc3)n2)ccn1,0.998 ± 0.19,1.06 ± 0.32,0.958 ± 0.077,0.891 ± 0.035,1.13 ± 0.25,1.12 ± 0.28,1 (active)
COc1ccccc1N1CCN(c2ncnc3c2cnn3-c2cc(C)cc(C)c2)CC1,1.2 ± 0.067,1.16 ± 0.1,1.19 ± 0.042,1.01 ± 0.049,1.05 ± 0.098,1.08 ± 0.16,0.997 (active)
COc1cccc(-c2csc(NC(=O)C3CC3)n2)c1,1.16 ± 0.19,1.44 ± 0.11,1.31 ± 0.17,1.19 ± 0.053,1.26 ± 0.26,1.35 ± 0.14,1 (active)
COc1ccc(-n2c(=O)c3c4c(sc3n3c(SC)nnc23)CCCC4)cc1,1.16 ± 0.13,1.06 ± 0.074,1.14 ± 0.044,0.971 ± 0.18,0.96 ± 0.04,0.921 ± 0.064,1 (active)
CCCCCCc1ccc(O)cc1O,1.02 ± 0.14,0.919 ± 0.21,0.874 ± 0.058,0.588 ± 0.057,1.2 ± 0.23,1.2 ± 0.13,0.298 (inactive)
COc1ccc(NC(=O)CN2C(=O)c3ccccc3C2=O)c([N+](=O)[O-])c1,0.798 ± 0.064,0.948 ± 0.087,0.989 ± 0.11,0.963 ± 0.048,1.29 ± 0.082,1.36 ± 0.13,1.01 (active)
CCCCCCCC(=O)N[C@H](CN1CCCC1)[C@H](O)c1ccc2c(c1)OCCO2,0.989 ± 0.097,1.03 ± 0.067,1.21 ± 0.026,0.853 ± 0.047,1.03 ± 0.15,1.2 ± 0.11,0.968 (active)
